Bioassay records from PubChem BioAssay.
HepG2 tox: HepG2 cytotoxicity, counter-screen for TGF-b inhibitors. HepG2 CAGA-GFP viability, ATP luminescence, 18 h. Potency, µM (top dose mostly 46.1 µM), inactives show top-dose activity change, negative = cytotoxicity, hits mostly cytotoxic. 410,000 compounds, 0.76% hits
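HepG2 CAGA-GFP cells (1000/well, DMEM with 1% FBS) received compound, then TGF-beta at 500 pg/mL final, and were incubated 18 hours at 37 degrees C. Viability was read by CellTiter-Glo luminescence. Media-only wells were set as complete cell-killing and DMSO as no toxicity.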
DT40 TDP1 no CPT: qHTS for Inhibitors of human tyrosyl-DNA phosphodiesterase 1 (TDP1): qHTS in cells in absence of CPT; DT40 Tdp1-/- hTDP1 cells, no CPT, ATP luminescence, 48 h; Potency, µM (doses to about 46.2 µM), without a hit: top-dose activity change, negative = growth inhibition, most hits filed as inhibitors; 420,000 compounds, 15% hits; also: % is scaled to controls: 0 for no effect and ±100 for the full control effect; nearly all actives have a fitted effect of over 55% in size
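Growth kinetics read by CellTiter-Glo luminescence after ≥48 hr at 37 °C. Cells: DT40 Tdp1-/- stably carrying human TDP1, 400 per well, compound exposure in the absence of CPT (DMSO vehicle).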
TGFb SMAD3 inh: inhibitors of TGF-b signaling | 410,000 compounds, 1.2% hits | HepG2 CAGA-GFP TGF-b/SMAD3 reporter, GFP fluorescence, 18 h; TGF-beta stimulated, 500 pg/mL final | AID 588855 | Potency, µM (top dose mostly 46.1 µM), without a hit: top-dose activity, negative = inhibition, actives largely listed as inhibitors; also: % is scaled to controls: 0 for no effect and ±100 for the full control effect; nearly all actives have a fitted effect of over 65% in size
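HEPG2 CAGA-GFP, 1000 cells/well; 2 h settle, 37 C; cpd via pin tool; TGF-b 500 pg/mL final; 18 h, 37 C; GFP imaging ex488/em500-530; %Activity normalised to -TGF-b and +DMSO controls; CRC fit, curve class.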
ATXN2 expr inh: inhibitors of ATXN2 expression; HEK-293 ATXN2-luciferase reporter, luminescence, 24 h; Potency, µM (highest dose often 57 µM), inactives show top-dose activity change, negative = inhibition, usual class: inhibitors; 360,000 compounds, 0.72% hits; AID 1745845; also: % is scaled to controls: 0 for no effect and ±100 for the full control effect; nearly all actives have a fitted effect of over 55% in size
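qHTS (up to 57 uM final) was run with 24 h compound exposure of reporter cells at 37 °C. Each well was multiplexed: SteadyGlo luminescence measured ATXN2-luciferase expression after a fluorogenic Gly-Phe-AFC viability readout (25 uM final).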
TDP1 cell CPT: growth inhibition of DT40 Tdp1-/-;hTDP1 cells with camptothecin (screen for TDP1 inhibitors). chicken DT40 Tdp1-/-;hTDP1 cells + 20 nM CPT, ATP luminescence, 48 h. Potency, µM (titrated, usually from 46.2 µM), without a hit: at the highest dose activity change, negative = growth inhibition, actives largely listed as inhibitors. 420,000 compounds, 12% hits; also: % is scaled to controls: 0 for no effect and ±100 for the full control effect; nearly all actives have a fitted effect of over 55% in size
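Chicken DT40 Tdp1-/- cells complemented with human TDP1, 400 cells/well, exposed to compounds plus 20 nM camptothecin for at least 48 h at 37 C; viability read as ATP content by CellTiter-Glo luminescence.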
S2 tox: viability counter-screen for ATXN expression inhibitors; Potency, µM (highest dose often 56.7 µM), most hits filed as cytotoxic; 400,000 compounds, 0.49% hits; S2 cells (HEK-293 line with an ATXN2-luciferase reporter) viability, CellTiter-Fluor protease fluorescence, 24 h; also: nearly all actives have a fitted effect of over 40% in size
* hit, by the source's call. A selection: hits, their analogues and other compounds. The true share with any hit is near 17%. Calls follow the shape of the dose curve; as a rule, active = well fitted curve in the direction sought with a large enough effect; inconclusive = small, poorly fitted or top-dose-only effect, or another doubt; inactive = no such curve, though single readings can be large; an effect the other way counts as inactive or inconclusive. Potency is read from the fitted curve at half-maximal effect.

`CC(C)CNC(=S)N1CCC(c2nc(-c3ccc(F)cc3)no2)CC1` gave HepG2 tox -16%, DT40 TDP1 no CPT 21µM*, TGFb SMAD3 inh -33%, ATXN2 expr inh -32%, TDP1 cell CPT 21µM* and S2 tox inactive.
For COc1ccc(NC(=O)C2(C)CCN2Cc2ccc(OC(F)(F)F)cc2)cc1OC (stereo unspecified) the results were HepG2 tox -20%, DT40 TDP1 no CPT inconclusive, TGFb SMAD3 inh -24%, ATXN2 expr inh -11%, TDP1 cell CPT 23µM* and S2 tox inconclusive.
O=C(/C=C/c1cn(CC(O)CN2CCCCC2)c2ccccc12)c1ccccc1 (stereo unspecified) was read as HepG2 tox 5%, DT40 TDP1 no CPT inconclusive, TGFb SMAD3 inh inconclusive, ATXN2 expr inh -1% and TDP1 cell CPT inconclusive.
Screening Cc1nc2cnc(N(C)C)nc2n(C)c1=O returned DT40 TDP1 no CPT -5% and TDP1 cell CPT 10%.
For CCN1CCN(C(c2ccc(F)cc2)c2sc3nc(-c4ccco4)nn3c2O)CC1 (stereo unspecified) the results were HepG2 tox 5%, DT40 TDP1 no CPT inconclusive, TGFb SMAD3 inh 0%, ATXN2 expr inh 12%, TDP1 cell CPT -2% and S2 tox inactive.
CC(C)(C)c1ccc(-c2n[nH]c(=S)n2Cc2ccccc2)cc1 was read as HepG2 tox 13µM*, DT40 TDP1 no CPT 12µM*, TGFb SMAD3 inh inconclusive, ATXN2 expr inh -9%, TDP1 cell CPT inconclusive and S2 tox inconclusive.
Screening COc1ccc(N2C(=O)CSC23C(=O)N2CCCc4cccc3c42)cc1 (stereo unspecified) returned HepG2 tox -2%, DT40 TDP1 no CPT -3%, TGFb SMAD3 inh 8%, ATXN2 expr inh -2%, TDP1 cell CPT -30% and S2 tox inactive.
Screening Cc1ccc(C(=O)c2cn(Cc3ccccc3)c3c(F)cc(F)cc3c2=O)cc1 returned HepG2 tox 2%, DT40 TDP1 no CPT inconclusive, TGFb SMAD3 inh 23%, ATXN2 expr inh 4%, TDP1 cell CPT inconclusive and S2 tox inactive.
For O=C(O)c1c[nH]c2c([N+](=O)[O-])cccc2c1=O the results were HepG2 tox -22%, DT40 TDP1 no CPT 9.2µM*, TGFb SMAD3 inh -3%, ATXN2 expr inh -7%, TDP1 cell CPT inconclusive and S2 tox inactive.
For CCCCCCCCN1C(=O)[C@H](CC(=O)N2CCN(C(=O)OCC)CC2)C[C@@]2(C(=O)OC)CCCCC=C12 the results were DT40 TDP1 no CPT 21µM*, ATXN2 expr inh 0%, TDP1 cell CPT inconclusive and S2 tox inconclusive.
For O=C(c1ccco1)N1CCN=C1SCc1cccnc1 the results were HepG2 tox -18%, DT40 TDP1 no CPT 4%, TGFb SMAD3 inh -9%, ATXN2 expr inh 3%, TDP1 cell CPT -5% and S2 tox inactive.
Screening Cc1cccc(OCC(=O)N2CCC(c3nc4ccccc4o3)CC2)c1C returned HepG2 tox -36%, DT40 TDP1 no CPT inconclusive, TGFb SMAD3 inh -1% and TDP1 cell CPT inconclusive.
COc1ccc(C(=O)c2coc3ccc(O)c(CN4CCCC4)c23)cc1 was read as HepG2 tox -26%, DT40 TDP1 no CPT inconclusive, TGFb SMAD3 inh -10%, ATXN2 expr inh -12%, TDP1 cell CPT inconclusive and S2 tox inconclusive.
`NNC(=O)c1[nH]c2ccc(Br)cc2c1-c1ccccc1` gave HepG2 tox -27%, DT40 TDP1 no CPT 23µM*, TGFb SMAD3 inh inconclusive, ATXN2 expr inh -34%, TDP1 cell CPT inconclusive and S2 tox inconclusive.
